Laboratory results published in PubChem BioAssay (EPA / NIEHS).
Activity calls are given as the source filed them. Rule for the calls: active = hit-call score of the fitted dose curve at least 0.9, where 1 is the maximum; inactive = score below 0.9.

These compounds were tested on MicroRNA 122 (MIR122), gene 406906 (assay: LTEA_HepaRG_MIR122: Life Technologies and Expression Analysis (LTEA) Assay for MicroRNA 122 (MIR122) using HepaRG (AID 2283516; note: the transcript read is the microRNA miR-122)). Details: mRNA level, 48 h; actives raise or lower the signal.
Experimental: LTEA_HepaRG is a cell based, multiplexed-readout assay that uses HepaRG, a human liver cell line, with measurements taken at 48 hours after chemical dosing on a 96-well plate.LTEA_HepaRG_MIR122 is one of 102 assay component(s) measured in the LTEA HepaRG cell culture assay. It is a marker of MicroRNA.Data from the assay component LTEA_HepaRG_MIR122 was analyzed into 1 endpoint. This assay endpoint, LTEA_HepaRG_MIR122, was analyzed with bidirectional fitting relative to DMSO as the negative control and baseline of activity. Using a type of inducible reporter, measures of mRNA induction for gain or loss-of-signal activity can be used to understand regulation of transcription factor activity. To generalize the intended target to other relatable targets, this assay endpoint is annotated to the microrna intended target family, where the subfamily is post-transcriptional regulation.
A total of 1060 chemcials from the ToxCast library were tested in eight-point concentration-response experiments. Cell culture and cytotoxicity assays were conducted at Thermo Fisher Scientific's Custom Services facility (Madison, WI). A single lot of human HepaRG cells (Thermo Fisher Scientific, Frederick, MD) was used for the cell culture experiments. 96-well format collagen type I coated plates of human HepaRG cells were prepared using established methods. Briefly, cryopreserved HepaRG cells were thawed, plated at a density of approximately 100,000 cells/well in HepaRG Thaw, Plate, and General Purpose media (HPRG770, Thermo Fisher Scientific), and incubated for 48 hours. 0.5% DMSO was selected as vehicle control to balance the requisite need of DMSO in HepaRG cultures to maintain differentiation (for example, baseline metabolism, proportions of hepatocytes vs. cholangiocytes), while enabling further hepatic receptor pathway activation (for example, PXR and CAR) in response to chemical exposure. 48 hours after plating, the culture medium was replaced with HepaRG Serum-Free Incudtion Media. Cells were exposed to each test chemical in duplicate and maintained in CO2 incubators for another 48 hours. Chemical plates were thawed to room temperature and 200x concentrations of treatment groups were prepared. 8-point conentration-reponse curves were made with the highest exposure at 100 uM, followed by half-log dilutions, all in 0.5% DMSO. Each test plate contained variouse controls, induction positive controls (1mM phenobarbital), cytotoxicity positive controls ([…] aflatoxin B1), vehicle controls (0.5% DMSO), and total lysis controls (0.5% DMSO). Cell morphology images were taken using an Essen IncuCyte FLR automated microscope, with six 96-well plates imaged in about 24 minutes. Images were captured and exported and JPEG files. Spent culture media was transfered to black-well plates for the LDH assay, and remaining media was sorted at -80 C for later use. Cells were treated with RLT buffer and frozen until shipped for gene expression analysis. Total RNA was isolated from the cell suspension in 75 uL of Buffer RLT (Qiagen, Germantown, MD 20874) by Quintiles/Expression Analysis (Durham, NC) using a custom isolation procedure. Total RNA from each plate well was transferred to a preamplification plate. Fluidigm's 96.96 Dynamic ArrayTM (Fluidigm, Amsterdam, the Netherlands) technology was used for gene expression analyses by quantitative reverse transcription polymerase chain reaction (qRT-PCR, performed by Quintiles/Expression Analysis, Durham, NC)89. Standard TaqManTM Assays (Applied Biosystems/ThermoFisher Scientific, Foster City, CA) were used to assess the expression of 93 genes selected based on their selectivity and sensitivity to important hepatic receptors known to be modulated by environmental chemicals; importance in human hepatocyte functionality; and hepatotoxicity. […]

Compound	outcome
OCCN(CCO)CCO	inactive
Clc1cccc(Cl)c1	inactive
Clc1cccc(Cl)c1Cl	inactive
Cc1cc(C)cc(C)c1	inactive
CCCCCCCCCCCCc1cccc(S(=O)(=O)O)c1	inactive
Oc1c(Cl)cc(Cl)cc1Cl	inactive
COc1ccccc1N	inactive
CC(C)O.CC(C)O.OCCN(CCO)CCO.OCCN(CCO)CCO.[Ti]	inactive
N#Cc1cccnc1	inactive
CN(C)C(=S)S	inactive
CC(C)(C)c1ccccc1O	inactive
O=C(O)C1(c2ccc3c(c2)OC[C@H](Cc2ccc(-c4ccccc4)cc2)[C@H]3O)CCCC1	inactive
Oc1cc(Cl)c(Cl)cc1Cl	inactive
O=C(N[C@H]1CN2CCC1CC2)c1ccc2c(c1)OCCO2	inactive
